{"source": "PubChem BioAssay (NCATS)", "note": "Records with an inconclusive call do not appear. Calls of active or inactive are those of the source. Calls follow the shape of the dose curve; as a rule, active = well fitted cell-killing curve with a large enough effect; inconclusive = small, poorly fitted or top-dose-only effect; inactive = flat fitted curve, though single readings scatter. % is scaled to controls: 0 for no effect and ±100 for the full control effect; potency is read from the fitted curve at half-maximal effect."}
{"assay": "Cellular viability qHTS for adrenocortical cancer (ACC) cell line SW-13 (AID 1963989); also: nearly all actives have a fitted effect of over 65% in size;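 as to activity (max response): cells grown in serum-free medium with ITS supplement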", "details": "SW-13 ACC cells viability, CellTiter-Glo, 48 h; activity (max response): hits give low values", "method_in_brief": "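SW-13 cells in ITS-supplemented serum-free DMEM were plated overnight, then exposed for 48 h at 37C to compound titrations (up to 46 uM final). Viability was read by CellTiter-Glo luminescence; four-parameter logistic fits gave IC50 and efficacy.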"}
{"smiles": "CC(=O)SCC(CC(=O)c1ccc(C)cc1)C(=O)O", "note": "(stereo not given)", "activity (max response)": "11.5% (inactive)"}
{"smiles": "CCc1c(C)[nH]c2c1C(=O)C(CN1CCOCC1)CC2", "note": "(stereo not given)", "activity (max response)": "7.75% (inactive)"}
{"smiles": "O=[N+]([O-])c1ccc(/C=N\\O)o1", "activity (max response)": "-5.61% (inactive)"}
{"smiles": "C/C=C/CC(C)C(O)C1C(=O)NC(CC)C(=O)N(C)CC(=O)N(C)C(CC(C)C)C(=O)NC(C(C)C)C(=O)N(C)C(CC(C)C)C(=O)NC(C)C(=O)NC(C)C(=O)N(C)C(CC(C)C)C(=O)N(C)C(CC(C)C)C(=O)N(C)C(C(C)C)C(=O)N1C", "note": "(stereo not given)", "activity (max response)": "-11.5% (inactive)"}
{"smiles": "CCOC(=O)OC(C)OC(=O)[C@@H]1N2C(=O)[C@@H](NC(=O)[C@H](N)c3ccccc3)[C@H]2SC1(C)C", "note": "(stereo not given in full)", "activity (max response)": "4.54% (inactive)"}
{"smiles": "C=C1/C(=C/C=C2\\CCCC3(C)[C@@H]([C@H](C)/C=C/C=C/C(O)(CC)CC)CC[C@@H]23)C[C@@H](O)C[C@@H]1O", "note": "(stereo not given in full)", "activity (max response)": "-11% (inactive)"}
{"smiles": "CN1[C@@H]2CC[C@H]1CC(NC(=O)n1c(=O)[nH]c3ccccc31)C2", "note": "(stereo not given in full)", "activity (max response)": "2.49% (inactive)"}
{"smiles": "COc1cc(C)c(/C=C/C(C)=C/C=C/C(C)=C/C(=O)O)c(C)c1C", "activity (max response)": "-22.4% (inactive)"}
{"smiles": "CC(C)c1c(-c2ccccc2)nc2c(C#N)c[nH]n2c1=O", "activity (max response)": "-8.31% (inactive)"}
{"smiles": "Cc1cc(O)c2c(O)c3c(O)cccc3cc2c1", "activity (max response)": "-2.49% (inactive)"}
{"smiles": "CNCCCN1c2ccccc2CCc2ccccc21", "Potency": "20.6 µM (active)"}
{"smiles": "NC(=O)C(=O)N/N=C/c1ccc([N+](=O)[O-])o1", "activity (max response)": "-15.1% (inactive)"}
{"smiles": "CCCCCOc1ccc(C2SC(=O)NC2=O)cc1OCC", "note": "(stereo not given)", "activity (max response)": "-6.25% (inactive)"}
{"smiles": "COc1ccccc1Oc1c(NS(=O)(=O)c2ccc(C(C)(C)C)cc2)nc(-c2ncccn2)nc1OCCO", "activity (max response)": "-3.16% (inactive)"}
{"smiles": "C[C@]12CC[C@H]3[C@@H](CCC4=CC(=O)CC[C@@]43C)[C@@H]1CC[C@@H]2C(=O)CO", "activity (max response)": "-8.44% (inactive)"}
{"smiles": "CCC(=O)c1c(O)cc(O)cc1O", "activity (max response)": "-1.99% (inactive)"}
{"smiles": "COc1cc2c(cc1OC)C(=O)C(CC1CCN(Cc3ccccc3)CC1)C2", "note": "(stereo not given)", "activity (max response)": "-16.2% (inactive)"}
{"smiles": "CCCCCCCC/C=C/C(=O)O", "activity (max response)": "-1.5% (inactive)"}
{"smiles": "Cc1nc(C2CCCCC2)c(-c2ccc(S(N)(=O)=O)c(F)c2)o1", "activity (max response)": "16% (inactive)"}
{"smiles": "O=C(CCN1CCN2CCCC2C1)N1c2ccccc2Sc2ccc(Cl)cc21", "note": "(stereo not given)", "activity (max response)": "-13.8% (inactive)"}
{"smiles": "CCc1nn(CCCN2CCN(c3cccc(Cl)c3)CC2)c(=O)n1CCOc1ccccc1", "Potency": "14.6 µM (active)"}
{"smiles": "O=C(/C=C/N1C[C@H]2C[C@@H]1CN2c1ccccn1)c1ccccc1O", "activity (max response)": "-11.7% (inactive)"}
{"smiles": "C[C@@H](O[C@H]1OCCN(Cc2n[nH]c(=O)[nH]2)[C@H]1c1ccc(F)cc1)c1cc(C(F)(F)F)cc(C(F)(F)F)c1", "Potency": "18.4 µM (active)"}
{"smiles": "Cc1ccc(Nc2cc(N[C@@H]3CCCC[C@@H]3N)nnc2C(N)=O)nc1C", "activity (max response)": "-5.27% (inactive)"}
{"smiles": "CN1CCC(OC(c2ccccc2)c2ccccc2)CC1", "activity (max response)": "0.851% (inactive)"}
{"smiles": "COc1cc(C)c(Cc2cnc(N)nc2N)cc1OC", "activity (max response)": "-2.95% (inactive)"}
{"smiles": "CC[C@H]1OC(=O)[C@H](C)C(=O)[C@H](C)[C@@H](O[C@H]2O[C@H](C)C[C@H](N(C)C)[C@H]2O)[C@](C)(OC)C[C@@H](C)C(=O)[C@H](C)[C@H]2N(CCCCn3cnc(-c4cccnc4)c3)C(=O)O[C@]12C", "activity (max response)": "-18.8% (inactive)"}
{"smiles": "CCC(CN)=C(c1ccccc1)c1ccccc1", "activity (max response)": "-12.8% (inactive)"}
{"smiles": "CC(C)C(C)(C)C(C)(C)C(C)(C)S", "activity (max response)": "7.64% (inactive)"}
{"smiles": "CC1=C2[N-][C@H]([C@H](CC(N)=O)[C@@]2(C)CCC(=O)NC[C@@H](C)OP(=O)([O-])O[C@H]2[C@@H](O)[C@@H](n3cnc4cc(C)c(C)cc43)O[C@@H]2CO)[C@]2(C)N=C(C(C)=C3N=C(C=C4N=C1[C@@H](CCC(N)=O)C4(C)C)[C@@H](CCC(N)=O)[C@]3(C)CC(N)=O)[C@@H](CCC(N)=O)[C@]2(C)CC(N)=O.O.[Co+2]", "activity (max response)": "-17.2% (inactive)"}
{"smiles": "Cc1nc2c([nH]1)c(=O)n(C)c(=O)n2Cc1ccco1", "activity (max response)": "-2.81% (inactive)"}
{"smiles": "O=C1S/C(=C\\c2ccc(OCc3cccc(B(O)O)c3)cc2)C(=O)N1Cc1ccc(F)cc1", "activity (max response)": "-17.7% (inactive)"}
{"smiles": "CCCc1c(OCCCOc2ccc(OCC(=O)O)cc2)ccc(C(C)=O)c1O", "activity (max response)": "-13.7% (inactive)"}
{"smiles": "COc1ccc(C(=O)N2CCN(C(=O)/C=C/c3ccc(Br)cc3)CC2)cc1", "activity (max response)": "-12.8% (inactive)"}
{"smiles": "CCN(CC)CCOCCOC(=O)C1(c2ccccc2)CCCC1", "activity (max response)": "-3.2% (inactive)"}
{"smiles": "CC(C)(C)CC(=O)OCC(=O)[C@@]1(O)CC[C@H]2[C@@H]3CCC4=CC(=O)C=C[C@]4(C)[C@H]3[C@@H](O)C[C@@]21C", "activity (max response)": "-10.9% (inactive)"}
{"smiles": "Cc1cc(O)c(-c2ccc([C@@H](C)CN)cc2)c2c1[nH]c(=O)c1sccc12", "activity (max response)": "-7.01% (inactive)"}
{"smiles": "O=C1C(CCS(=O)c2ccccc2)C(=O)N(c2ccccc2)N1c1ccccc1", "note": "(stereo not given)", "activity (max response)": "7.53% (inactive)"}
{"smiles": "Cn1ncc(Cl)c1-c1cc(C(=O)N[C@H](CN)Cc2cccc(F)c2)sc1Cl", "activity (max response)": "-8.31% (inactive)"}
{"smiles": "CCCCN=C(N)NC(=N)N", "activity (max response)": "17.9% (inactive)"}
